Hit rate of the full screen: of about 310,000 compounds, about 2,200 (0.71%) showed an effect of 50% or more. Effects have a minus sign here. The sample as a whole holds a higher share of strong results than the screen did.
target: human ether-à-go-go-related gene (hERG) potassium channel (human, UniProt Q12809); experiment: primary screen, population patch clamp on CHO cells stably expressing hERG; higher = less effect of the substance
Sequence (Q12809 whole entry, looked up): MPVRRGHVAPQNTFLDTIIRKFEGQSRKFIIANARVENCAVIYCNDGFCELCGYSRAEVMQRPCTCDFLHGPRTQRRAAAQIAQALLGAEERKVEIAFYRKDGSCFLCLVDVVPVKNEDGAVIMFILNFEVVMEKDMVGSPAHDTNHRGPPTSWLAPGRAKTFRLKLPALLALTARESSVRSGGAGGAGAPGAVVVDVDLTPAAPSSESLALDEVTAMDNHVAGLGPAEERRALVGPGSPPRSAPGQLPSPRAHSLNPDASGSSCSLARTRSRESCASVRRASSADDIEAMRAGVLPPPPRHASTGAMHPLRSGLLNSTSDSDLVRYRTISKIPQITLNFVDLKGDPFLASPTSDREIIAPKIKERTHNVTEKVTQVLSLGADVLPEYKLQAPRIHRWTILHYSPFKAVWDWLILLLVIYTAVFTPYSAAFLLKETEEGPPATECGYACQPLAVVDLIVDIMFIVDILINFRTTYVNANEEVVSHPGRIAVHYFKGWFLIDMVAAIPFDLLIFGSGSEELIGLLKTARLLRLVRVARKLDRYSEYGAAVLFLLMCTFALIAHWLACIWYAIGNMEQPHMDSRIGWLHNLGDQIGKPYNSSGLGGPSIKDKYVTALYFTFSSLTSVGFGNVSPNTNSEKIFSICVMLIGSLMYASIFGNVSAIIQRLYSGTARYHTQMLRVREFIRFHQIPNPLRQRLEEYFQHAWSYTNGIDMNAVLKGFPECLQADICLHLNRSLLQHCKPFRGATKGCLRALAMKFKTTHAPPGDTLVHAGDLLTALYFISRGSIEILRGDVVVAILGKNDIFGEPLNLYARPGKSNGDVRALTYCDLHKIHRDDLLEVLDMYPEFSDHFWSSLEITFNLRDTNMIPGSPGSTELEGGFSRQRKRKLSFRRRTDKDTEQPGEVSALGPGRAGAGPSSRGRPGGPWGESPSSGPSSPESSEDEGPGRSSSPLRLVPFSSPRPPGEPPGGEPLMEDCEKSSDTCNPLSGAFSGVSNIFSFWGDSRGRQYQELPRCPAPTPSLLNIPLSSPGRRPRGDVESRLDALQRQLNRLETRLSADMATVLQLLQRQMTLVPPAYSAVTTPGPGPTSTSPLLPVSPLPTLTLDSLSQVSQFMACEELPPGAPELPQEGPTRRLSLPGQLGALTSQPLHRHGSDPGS

| Structure (SMILES) | hERG current change (%, negative = inhibition) at 1uM [%] |
| --- | --- |
| COc1ccc(C(CCN2CCCC2)c2c(O)cc(OC)cc2OC)cc1 (centres unmarked) | -21.1 |
| CCOc1ccc(CN2CCN(C(=O)c3ccccc3)CC2)cc1 | -1.03 |
| CC(=O)Nc1ccc(S(=O)(=O)NCc2ccc(C(=O)NCCCN3CCC(C)CC3)cc2)cc1 | 16.7 |
| Cc1ccc(NC(=O)c2nn(C34CC5CC(CC(C5)C3)C4)cc2[N+](=O)[O-])cc1 | -2.47 |
| Cc1ccc(-n2ncc3c2CC(C)(C)CC3NC(=O)c2ccc[n+]([O-])c2)cc1 (centres unmarked) | 7.22 |
| OCCC1CN(Cc2cccn2-c2ncccn2)CCN1Cc1ccc(F)cc1 (centres unmarked) | -74.7 |
| COC(=O)c1cc(NC(=O)CSc2nnc(N)s2)ccc1Cl | 13.6 |
| CCN1CCN(c2cc(C)c3cc(NC(=S)NCCCOC)ccc3n2)CC1 | 12.1 |
| COc1cc(S(=O)(=O)NCC2OCCc3ccccc32)ccc1-n1cnnn1 (centres unmarked) | -7.28 |
| CC1(C)CC2(CC(c3ccccc3)Oc3cc(O)ccc32)NC(=O)N1 (centres unmarked) | 10.8 |
| CCOC(=O)COc1ccc(N)cc1CC(NC(C)=O)(C(=O)OCC)C(=O)OCC | -69.6 |
| O=C(CCN1C(=O)C2C3C=CC(C3)C2C1=O)N1CCN(c2ccc(F)cc2)CC1 (centres unmarked) | -5.37 |
| COCCCn1c(C(=O)N2CCOCC2)cc2c(=O)n3ccccc3nc21 | 3.13 |
| C=CCNc1nc(C(=O)OCC(=O)Nc2cc(S(C)(=O)=O)ccc2Cl)cs1 | 4.15 |
| CCN1CCN(c2ccc([N+](=O)[O-])cc2C(=O)c2ccc(Cl)cc2)CC1 | -58.3 |
| COc1ccc(/C=C(\NC(=O)c2ccc(C)cc2)C(=O)NCCCn2ccnc2)cc1 | -91.7 |
| CCc1ccccc1OCCCCN1CCCC1.O=C(O)C(=O)O | -2.73 |
| CCOC(=O)CSc1nc2ccccc2c(=O)n1CC1CCCC1 | -63.8 |
| O=C(NCc1cccnc1)c1ccc(-c2cccc(Cl)c2Cl)o1 | 5.38 |
| CCN(C(=O)c1ccc2c(OC)n(CC)nc2c1)c1ccc(OC)cc1 | 0.888 |
| Cn1c(=O)n(C)c2cc(NC(=O)CSc3nnc(-c4ccccc4O)n3-c3ccccc3)ccc21 | 6.95 |
| CC(=O)Oc1ccc(-c2cccc(C(=O)NCCO)c2)cc1 | 16.3 |

| Structure (SMILES) | hERG current change (%, negative = inhibition) at 1uM [%] |
| --- | --- |
| CC(=O)c1ccc(NS(=O)(=O)c2ccc3c(c2)N(C)CCO3)cc1 | 1.5 |
| CN1CCN(c2ccc([N+](=O)[O-])cc2NC(=O)c2ccccc2Cl)CC1 | -75.6 |
| Cc1ccc(CN2CCN(Cc3cnc(C)s3)CC2CCO)cc1 (centres unmarked) | -0.701 |
| COC(=O)c1scc(C)c1-n1ccc(C(=O)C(=O)N(C)C)c1 | 9.29 |
| CC(C)(C)c1ccc(C(=O)NN2C(=O)CSC2=S)cc1 | 12.1 |
| COc1cccc(CN2CCN(Cc3cccc4nonc34)CC2CCO)c1 (centres unmarked) | -24 |
| CSC(=NC#N)N1CCN(c2ccc(Cl)cc2)CC1 | -6.45 |
| CCOc1ccc2[nH]c3c(N4CCN(C(=O)c5ccco5)CC4)ncnc3c2c1 | -3.41 |
| Cn1c(-c2ccc(F)cc2)cnc1NCc1ccc(C#N)cc1 | -22.9 |
| C=CCn1c(SCC(=O)N2CCCCC2)nc(O)cc1=O | 4.63 |
| NS(=O)(=O)c1ccc(CCNC(=O)c2cc([N+](=O)[O-])ccc2N2CCOCC2)cc1 | -6.06 |
| CCOc1ccccc1CN1CCC(CO)(CCOc2ccccc2)CC1 | -66.8 |
| O=C(Oc1cccc2cccnc12)c1cccc(N2C(=O)C3C4CCC(C4)C3C2=O)c1 (centres unmarked) | 3.55 |
| CCOC(=O)C1(CCCc2ccccc2)CCN(C2CCCC2)CC1 | -66.1 |
| COc1ccc(-c2cc3ccccc3n2CC(O)CN2CCC(C)CC2)cc1.O=C(O)C(=O)O (centres unmarked) | -49.8 |
| Cc1ccc(C23CC4CC(CC(C(=O)OCC(=O)NC5CCS(=O)(=O)C5)(C4)C2)C3)cc1 (centres unmarked) | 1.74 |
| CN(Cc1ccc(OC(F)F)cc1)C(=O)c1ccc(S(=O)(=O)N(C)c2ccccc2)cc1 | -19.2 |
| Cc1cc(C)cc(NC(=O)CCNS(=O)(=O)c2ccc3c(c2)oc(=O)n3C)c1 | 9.33 |
| COc1cccc(CNC(=O)CCC2CCCN(c3cc(C)nc(N(C)C)n3)C2)c1 (centres unmarked) | -27.7 |
| CCOC(=O)c1c(NC(=O)C(NCCN(C)C)c2ccccc2)sc2c1CCCC2 (centres unmarked) | -77.2 |
| Cc1ccc2nc(SC(C)C(=O)NC3CCCc4ccccc43)[nH]c2c1 (centres unmarked) | 11.6 |
| N/C(=N\OC(=O)CCC1CCCC1)c1cccc([N+](=O)[O-])c1 | -53.8 |

| Structure (SMILES) | hERG current change (%, negative = inhibition) at 1uM [%] |
| --- | --- |
| COc1ccc(CCNC(=O)CCn2c(=O)c3ccccc3n(CC(=O)NCC3CCCO3)c2=O)cc1OC (centres unmarked) | 9.7 |
| Br.CCCCCCCCCCn1c2c(c(=N)c3c1CCC3)CCC2 | -71.7 |
| Cc1cc(Br)ccc1OCCCCN1CCCCC1.O=C(O)C(=O)O | -66.6 |
| Cl.O=C(c1ccco1)N(CCCN1CCOCC1)c1nc(-c2ccc(Cl)cc2)cs1 | -5.41 |
| CCOC(=O)Cc1csc(NC(=O)CSc2nnnn2-c2ccc(C)c(C)c2)n1 | 10 |
| CC(=O)Nc1ccc(OS(=O)(=O)c2cc(Cl)ccc2C)cc1 | 13.6 |
| CN1CCN(Cc2ccccc2Sc2ccccc2)CC1.O=C(O)/C=C\C(=O)O | -68.1 |
| COC(=O)c1ccccc1C(=O)N(Cc1cccnc1)CC1CCCN(C2CCCCC2)C1 (centres unmarked) | -7.49 |
| CCCn1cc(CN2CCC(Cc3ccccc3)(C(=O)OCC)CC2)c(C)n1 | -14 |
| O=C(Nc1ccc(F)cc1)N(Cc1cccs1)Cc1cc2cc3c(cc2[nH]c1=O)OCO3 | 16.6 |
| CCN1CCCC1Cn1cnc2c([nH]c3cc(OC)ccc32)c1=O (centres unmarked) | -53.5 |
| CC(C)c1ccc(NC(=O)c2ccc3c(c2)C(=O)N(Cc2cccnc2)C3=O)cc1 | 8.25 |
| Cn1nnnc1SCC(=O)NC(C)(C)C | 7.36 |
| CNC(=S)N(CCc1c(C)[nH]c2ccc(C)cc12)Cc1ccco1 | -2.69 |
| COc1ccc(COCC(O)CN2CCC(CN3C(=O)c4cccc5cccc(c45)C3=O)CC2)cc1OC.Cl (centres unmarked) | -20.2 |
| CC(=O)c1ccc(NC(=O)C(C)N2CCN(C/C=C/c3ccccc3)CC2)cc1 (centres unmarked) | -41 |
| CC(C)c1ccc(N(CC(=O)Nc2ccc(S(=O)(=O)N3CCOCC3)cc2)S(C)(=O)=O)cc1 | 21.3 |
| Cc1cccn2c(=O)c3cc(C(=O)NCCCOC(C)C)sc3nc12 | 9.15 |
| O=c1c2ccccc2nc(SCCN2CCCCC2)n1CCc1ccccc1 | -10 |
| COc1cc(/C=N/NC(=O)C2CCN(CC(O)COCc3ccccc3)CC2)ccc1O (centres unmarked) | -63.6 |
| CCCCN(CCCC)CCCNC(=O)C12CN(Cc3ccccc3)CC1C(c1cccc([N+](=O)[O-])c1)=NO2 (centres unmarked) | -53.1 |
| CCc1[nH]nc2c1C1(C(=O)N(Cc3ccccc3)c3ccccc31)C(C#N)=C(N)O2 (centres unmarked) | 15.5 |

| Structure (SMILES) | hERG current change (%, negative = inhibition) at 1uM [%] |
| --- | --- |
| CN(CCNC(=O)C1CCC(=O)N(Cc2cccc(F)c2)C1)CCc1ccccc1 (centres unmarked) | -14.8 |
| COC(=O)c1sccc1-n1cccc1C(=O)C(=O)N1CCCC1 | 6.84 |
| COC(=O)c1cc2sc(Cl)cc2n1CC(=O)Nc1ccc(OC)c(OC)c1OC | -58.5 |
| COc1ccc(C(=O)C2CCCN(Cc3ccccn3)C2)c(OC)c1 (centres unmarked) | -3.83 |
| CCNC(=O)/C(=C/c1cccc([N+](=O)[O-])c1)NC(=O)c1ccc(C)cc1 | -17.3 |
| CC(NC(=O)c1cccc(S(=O)(=O)N(C)C)c1)c1nc2ccccc2[nH]1 (centres unmarked) | 9.08 |
| CC(=O)c1ccc(N2CCN(CC(=O)Nc3ccccc3C(=O)NC3CC3)CC2)c(F)c1 | -5.91 |
| COc1ccc(C(=O)Nc2ccc(S(=O)(=O)N3CCCCC3)cc2)cc1OC | -0.152 |
| Cn1c(N2CCN(S(=O)(=O)c3ccc(Cl)cc3)CC2)nc2ccccc21 | -23.2 |
| CCOC(=O)N1CCC(N2CCCC(C(=O)c3cc(C)c(OC)c(C)c3)C2)CC1 (centres unmarked) | -28.1 |
| CC(C)CC(=O)C1CCCN(C(=O)c2ccc3oc(Cc4ccccc4)nc3c2)C1 (centres unmarked) | 11.9 |
| OCCC1CN(C2CCN(c3ccccc3)CC2)CCN1Cc1ccc(F)c(F)c1 (centres unmarked) | -71.1 |
| CC(C)c1ccc(C(N)=S)cc1 | 7.86 |
| COc1ccc(-n2cc(CNC3CCC(O)CC3)c(-c3cccc(F)c3)n2)cc1 (centres unmarked) | 4.86 |
| CC(=O)OCCNc1cc(SC(C)C)c2nonc2c1[N+](=O)[O-] | 3.63 |
| CCOc1ccc(CN(C)CC(=O)NCc2ccccc2)cc1 | -82.3 |
| COc1ccc(/C=N/NC(=O)c2ccoc2C)cc1CN1CCN(c2ccc(F)cc2)CC1 | -19.3 |
| COc1ccc(CN2CCOCCOCCOCCOCCOCC2)cc1 | 7.46 |
| COCCN1C(=O)N[C@H](c2cccc(C(F)(F)F)c2)C(C(=O)OC)=C1C | 5.44 |
| CCCCc1nc(NCC2CCCO2)c(C#N)c2c1COC(C)(C)C2 (centres unmarked) | 6.42 |
